Here are results for 73 compounds from PubChem BioAssay AID485317 (Broad Institute, 2010).

The campaign covered roughly 290,000 compounds. About 11,000 (3.8%) were called active.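 How the source made its calls: active means mean replicate inhibition above about 79%, with every replicate also reaching it (limit read from the data); inconclusive means only one of the two criteria met; inactive means mean below limit and not every replicate reaching it.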 This excerpt belongs to a sample that is enriched for actives.

The target in this assay is FAD-linked sulfhydryl oxidase ALR (Homo sapiens) (UniProt P55789). Nature of the assay: ALR-catalysed DTT oxidation blockers – biochemical, H2O2 detection, HRP-luminol luminescence, single point, primary screen (AID 485317). Conditions: purified ALR, active compounds read high, concentration not given here.
Sequence of FAD-linked sulfhydryl oxidase ALR (Homo sapiens) (P55789 whole entry, looked up): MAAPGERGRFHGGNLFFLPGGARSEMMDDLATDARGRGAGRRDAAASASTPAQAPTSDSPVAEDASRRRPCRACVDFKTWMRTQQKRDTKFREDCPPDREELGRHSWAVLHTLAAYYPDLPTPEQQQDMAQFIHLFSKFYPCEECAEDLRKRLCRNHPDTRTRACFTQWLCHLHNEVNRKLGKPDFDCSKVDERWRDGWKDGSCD
One may read the inhibition as the drop in the measured response relative to a control, in per cent. For the compound `COc1ccccc1CNC(=O)COC(=O)c1cccs1`, the inhibition was 20.2% (inactive).
Turning to `O=S(=O)(Nc1ncnc2sccc12)c1cccc(F)c1`, the inhibition was 8.21% (inactive).
As for `CN1CCN(S(=O)(=O)c2ccc(Nc3ccc(F)cc3)nc2)CC1`, the inhibition was -2.65% (inactive).
For the compound `CC(C)n1ncc2c(C(=O)NCc3ccccc3CN(C)C)cc(C3CC3)nc21`, the inhibition was -20.5% (inactive).
In the case of `O=C(Cc1ccc(Br)cc1)NCCc1ccccc1`, the inhibition is -8.61% (inactive).
As to `O=C(CN1C(=O)c2ccccc2S1(=O)=O)NC1CCCCC1`, the inhibition is -2.86% (inactive).
For `S=c1[nH]nc2c3c4c(sc3ncn12)CCCC4` the value was 97.9% (active); for `CCCCNC(=O)CCn1c(=S)[nH]c2cc3c(cc2c1=O)OCO3`, 5.42% (inactive); for `CCN(CC)CCCSc1nc2ccccc2s1`, -9.41% (inactive).
With `CCn1c(Cc2ccc(OC)cc2)nnc1SCC(=O)Nc1ccc(N2CCOCC2)cc1`, the inhibition is 39.5% (inactive).
In the case of `COc1ccc(S(=O)(=O)NCc2cccnc2)cc1NC(=O)c1ccc(C)cc1`, the inhibition was -2.4% (inactive).
With `O=C(OCC(=O)N1CCCCC1)c1ccc(OC(F)(F)F)cc1`, the inhibition was -5.55% (inactive).
On to `COc1cc([N+](=O)[O-])ccc1NC(=O)COC(=O)CCOc1ccc(C)cc1`, for which the inhibition was 24.6% (inactive).
The figure for `CCN(C(=O)CSc1ncnc2sccc12)c1c(N)n(Cc2ccccc2)c(=O)[nH]c1=O` is -0.954% (inactive); for `CN1CCN(CCC(=O)N/N=C/C=C2\N(C)c3ccccc3C2(C)C)CC1` it is 99% (active).
For `CCOC(=O)Cc1csc(NC(=O)CSc2ccc(Br)cc2)n1` the value was -32.4% (inactive); for `CCOc1cc(/C=C(\C#N)c2nc(-c3cccs3)c(NC(C)=O)s2)ccc1O`, -22.4% (inactive); for `CCN1C(=O)[C@H]2[C@@H](c3ccc(SC4CCCCC4)c(OC)c3)N[C@@](Cc3ccccc3)(C(=O)OC)[C@H]2C1=O`, -5.65% (inactive).
In the case of `O=C(N[C@@H]1C/C=C\C[C@@H](CC(=O)N(CCO)Cc2ccccc2)C(=O)N[C@H](Cc2ccccc2)COC1=O)OCC1c2ccccc2-c2ccccc21`, the inhibition was 5.13% (inactive).
As to `CC(=O)N/N=C(\C)c1ccc(Br)cc1Br`, the inhibition is -9.48% (inactive).
Regarding `COc1cc(OC)cc(-c2c(C#Cc3ccsc3)c3cc(-c4ccc(SC)cc4)ccc3n2C)c1`, the inhibition was -4.93% (inactive).
With `Cc1cc(O)c(Sc2ccccc2)c(=O)o1`, the inhibition is -17.8% (inactive).
As to `Cc1ccc(C)c(Cn2nnc3c(=O)[nH]c(C(=O)Nc4ccc(F)cc4)nc32)c1`, the inhibition was 95.6% (active).
For the compound `CC1(C)O[C@@H]2[C@H](O1)[C@@H](CO)O[C@H]2n1c(N2CCCCC2)nc2c(N)ncnc21`, the inhibition was 1.47% (inactive).
As for `CCCNC(=O)c1ccc(N2CCC3(CC2)CC(c2cccc(Br)c2)=NO3)c(NC(=O)c2ccco2)c1`, the inhibition was 6.36% (inactive).
As to `Nc1nc(SCC(=O)Nc2ccc(Cl)c([N+](=O)[O-])c2)n[nH]1`, the inhibition is -3.76% (inactive).
As to `COc1cc2c(-c3ccc4c(c3)OCO4)c(-c3ccsc3)oc(=O)c2cc1OC`, the inhibition is 0.568% (inactive).
`CC(Sc1cccc[n+]1[O-])C(=O)Nc1cccc(S(=O)(=O)N2CCOCC2)c1` (stereo not drawn): the inhibition is 96.9% (active).
For `COc1cc(N2C(=O)CSC2=S)cc(OC)c1OC`, the inhibition was 3.65% (inactive).
Regarding `CCc1noc(C)c1C(=O)Nc1nc(-c2ccccc2)cs1`, the inhibition is -1.08% (inactive).
In the case of `CCOc1ccc(-c2ccc(SCC(=O)N3CCOCC3)nn2)cc1`, the inhibition was -5.59% (inactive).
On to `O=C(COC(=O)c1cccnc1Cl)Nc1ccc(S(=O)(=O)N2CCOCC2)cc1`, for which the inhibition was -2.58% (inactive).
For `CCOC(=O)C1CCN(C(=O)c2cccc(S(=O)(=O)N(CC)c3ccccc3)c2)CC1`, the inhibition is -13.6% (inactive).
`Cc1cc(=O)oc2c(C)c(OCC(=O)NCCN3CCOCC3)ccc12`: the inhibition was -3.13% (inactive).
The figure for `O=c1nc(N/N=C/c2ccco2)cn[nH]1` is -0.901% (inactive); for `CC(C)(C)OC(=O)C[C@@H]1C/C=C\C[C@@H](CC(=O)N[C@H](CO)Cc2ccccc2)C(=O)NCCOC1=O` it is 1.41% (inactive); for `COc1cccc(C(=O)Nc2ccc(N3CCCC3)cc2)c1` it is 100% (active).
Consider `O=C(Nc1ccccn1)C1CCN(S(=O)(=O)c2ccc3c(c2)OCCO3)CC1`, for which the inhibition is 1.39% (inactive).
Regarding `CC(NC(=O)COC(=O)Cn1cc(C(F)(F)F)ccc1=O)c1ccccc1` (stereo not drawn), the inhibition was -3.5% (inactive).
On to `O=C(CCCCCNC(=O)c1ccccc1)N/N=C/c1ccccc1`, for which the inhibition is 35.5% (inactive).
In the case of `N#Cc1ccc(C2=CC(=O)C[C@H](c3ccc(Cl)cc3)C2)cc1`, the inhibition was -5.77% (inactive).
The figure for `O=C(CCc1[nH]c2ccccc2c1Sc1ccccc1)N(CCO)CCO` is 99% (active); for `CSc1ccccc1NC(=O)C(C)N1C(=O)c2ccccc2S1(=O)=O` (stereo not drawn) it is -4.05% (inactive).
The figure for `CCCc1nc2ccccc2c(=O)n1/N=C/c1ccc(O)c(O)c1` is 98.6% (active); for `CC(C)(C)c1ccc(OC2=CS(=O)(=O)c3ccccc32)cc1` it is 4.58% (inactive).
As to `C[C@]12CC[C@H](O)CC1=CCC1C2CC[C@@]2(C)C1CC[C@@H]2NC(=O)CCC(=O)O` (stereo partly drawn), the inhibition was -3.02% (inactive).
As for `Cc1csc(NC(=O)CSc2ccc(-c3ccc(F)cc3)nn2)n1`, the inhibition is -12.2% (inactive).
In the case of `COc1ccc(-c2nnc(SCc3cccnc3)o2)cc1`, the inhibition is -15% (inactive).
On to `CCn1nnc2cc(C(=O)Nc3ccc(C(=O)OC(C)C)cc3)ccc21`, for which the inhibition was -0.266% (inactive).
As for `CCOC(=O)N1CCN(C(=O)c2ccc(S(=O)(=O)c3ccc(C)cc3)c(NC(C)=O)c2)CC1`, the inhibition was 4.26% (inactive).
For `CCN(CC(=O)Nc1c(F)cccc1F)C(=O)c1ccc(Sc2nncn2C)c([N+](=O)[O-])c1`, the inhibition is -9.3% (inactive).
In the case of `COc1ccc(Cl)cc1NC(=O)CN(C)C(=O)c1cc(-c2cccs2)nn1-c1ccccc1`, the inhibition is 21.6% (inactive).
The figure for `CCCCSc1[nH]c(=O)c(C(=O)OCC)cc1C#N` is 90% (active).
In the case of `CCCN(C(=O)c1nc2nccc(C)n2n1)c1c(N)n(Cc2ccccc2)c(=O)[nH]c1=O`, the inhibition is 1.52% (inactive).
For `C=CCSc1nnc2c(n1)-c1cccc3cccc-2c13`, the inhibition was 9.81% (inactive).
As for `COC(=O)c1ccc(/C=C/c2c(-c3ccc(OC)cc3)sc3ccccc23)cc1`, the inhibition is 2.88% (inactive).
On to `O=C(c1ccncc1)N1CCN(S(=O)(=O)c2cc(C(F)(F)F)cc(C(F)(F)F)c2)CC1`, for which the inhibition is -17.2% (inactive).
Consider `CC(OC(=O)CCCc1c[nH]c2ccccc12)C(=O)Nc1ccc(S(N)(=O)=O)cc1` (stereo not drawn), for which the inhibition was 81.6% (active).
For `CCN(CC)C(=O)C(=O)Nc1cccc(Br)c1` the value was 3.75% (inactive); for `O=C(COC(=O)c1cccs1)Nc1ccccc1Cl`, 2.46% (inactive).
Take `CC(C)(C)OC(=O)C[C@@H]1C/C=C\C[C@@H](CC(=O)N(CCO)Cc2ccccc2)C(=O)N[C@H](Cc2ccccc2)COC1=O`: the inhibition was -5.13% (inactive).
As for `Cc1cc(C(=O)NC2CC(C)(C)Cc3c2cnn3-c2ccccc2)n[nH]1` (stereo not drawn), the inhibition is 92.1% (active).
For the compound `CN(C)c1ccc(NC(=O)CN2C3CCCC2CC(NC(=O)c2ccccc2)C3)cc1` (stereo not drawn), the inhibition was 99.7% (active).
On to `CCN1CCN(c2ccc(S(=O)(=O)N3CCCCC3)cc2NC(=O)c2cccc(NC(C)=O)c2)CC1`, for which the inhibition was -18.1% (inactive).
With `CCN(CC)c1ccc2cc(C(N)=O)/c(=N\NC(=O)c3ccncc3)oc2c1`, the inhibition was 8.16% (inactive).
`CN(c1ccccc1)S(=O)(=O)c1cc(C(=O)Nc2nc3ccccc3[nH]2)ccc1Cl`: the inhibition is 94.8% (active).
For `COC(OC)c1ccnc(SCc2ccccc2Cl)n1` the value was -8.94% (inactive); for `Cc1ccc(C)c(S(=O)(=O)N2CCN(c3ncnc4sccc34)CC2)c1`, -13.7% (inactive); for `COc1ccc(S(=O)(=O)NC(C)C(=O)Nc2cccc([N+](=O)[O-])c2)cc1` (stereo not drawn), 3.92% (inactive).
With `Cc1occc1C(=O)Nc1cccc(S(=O)(=O)N2CCOCC2)c1`, the inhibition was -1.99% (inactive).
Regarding `C/C(=N\Nc1nc2ccccc2[nH]1)c1cccs1`, the inhibition is 99% (active).
For `COCCN(C(=O)CC1CCCCC1)c1c(N)n(CC(C)C)c(=O)[nH]c1=O` the value was -3.39% (inactive); for `COC(=O)CSc1nc(C)c2ccc(OC)cc2n1`, -12.7% (inactive).
